The record followed here is PubChem BioAssay (NCATS).

Records with an inconclusive call do not appear. Entries that show only a call come without a potency. Active and inactive are the calls of the source. The call rests on the fitted dose curve; in most records, active means well fitted curve in the direction sought with a large enough effect in the signal ratio, with a control signal flat (not every such curve was filed as active); inconclusive means small, poorly fitted or top-dose-only effect, or a change in a side signal; inactive means no such curve, though single readings can be large or run the other way; the % refers to the signal ratio.
Potency means the concentration at half of the fitted maximal effect.

The test is described as follows: qHTS Assay for Identification of Small Molecule Inducers of Hypoxia Response (AID 2120). As to conditions: hypoxia response reporter cells, beta-lactamase ratio readout; series mostly up to 104 µM. An excerpt: NIH Chemical Genomics Center [NCGC]
NIH Molecular Libraries Screening Centers Network [MLSCN]
National Institutes of Environmental Health Sciences [NIEHS]
National Toxicology Program [NTP]
Hypoxia-inducible factor-1 (HIF-1) is the major hypoxia-regulated transcription factor that controls cellular responses to low oxygen concentration. HIF-1 is composed of two subunits: hypoxia responsive HIF-1a and constitutively expressed HIF-1b, which is also known as aryl hydrocarbon receptor nuclear translocator. During hypoxic conditions, HIF-1a heterodimerizes with HIF-1b and translocates into the nucleus where the HIF-1 complex binds to the hypoxia-response element (HRE) and activates expression of target genes such as VEGF (vascular endothelial growth factor). The HIF-1 pathway is essential to normal growth and development, and is involved in the pathophysiology of cancer, inflammation, and ischemia.
Using a beta-lactamase reporter-gene under control of the hypoxia response element, a cell-based assay [CellSensor(TM) HRE-bla ME-180 developed by Invitrogen Corp.] was used to measure hypoxia-induced signaling. Library compounds were measured for their ability to induce the reporter gene activity. Compounds were screened in a titration series in 1536-well format. The inducers were identified based on the AC50 values derived from the screening data.
NCGC Assay Protocol Summary
2500 cells/5uL in Opti-MEM medium containing 0.5% dialyzed FBS, 0.1 mM NEAA, 1 mM sodium pyruvate and 10 mM HEPES was dispensed into 1536-well plates and cells were cultured at 37 degrees Celsius for 4-5 hours and then 23 nL of compounds or DMSO were delivered to each well using a pin tool. The plates were incubated at 37 degrees Celsius for 17 hours. 1 uL of CCF4-dye mixture was added to each well. After incubated at room temperature for 2.5 hours the plates were measured on an EnVision plate reader at Excitation 405nm, Emission1=460nm and Emission 2=530nm. The %Activity was determined from the ratio of 460nm/530nm.
On the technique in general: qHTS replaces the single test concentration by a dilution series.
Consider `CC(C)O`, for which the Potency entry is “inactive”.
For `CC1=CC(=O)NS(=O)(=O)O1`, the Potency result was “inactive”.
For the compound `OCl`, the Potency entry is “inactive”.
Regarding `OB(O)O`, the Potency result is “inactive”.
As to `NC(N)=O`, the Potency result was “inactive”.
Regarding `CO/N=C(/C(=O)N[C@@H]1C(=O)N2C(C(=O)O)=C(COC(N)=O)CS[C@H]12)c1ccco1`, the Potency entry is “inactive”.
Then `NCCN`, with “inactive”; and `CCCCO`, with “inactive”.
Then `CO`, with “inactive”; and `CC(C)(C)CC(C)(C)c1ccc(OCCO)cc1`, with “inactive”.
The same measure for `Cc1ncc[nH]1`: “inactive”; for `O=P(O)(O)O`: “inactive”; for `ClC(Cl)Cl`: “inactive”.
Regarding `OC[C@H]1O[C@@H]2O[C@H]3[C@H](O)[C@@H](O)[C@@H](O[C@H]4[C@H](O)[C@@H](O)[C@@H](O[C@H]5[C@H](O)[C@@H](O)[C@@H](O[C@H]6[C@H](O)[C@@H](O)[C@@H](O[C@H]7[C@H](O)[C@@H](O)[C@@H](O[C@H]1[C@H](O)[C@H]2O)O[C@@H]7CO)O[C@@H]6CO)O[C@@H]5CO)O[C@@H]4CO)O[C@@H]3CO`, the Potency result is “inactive”.
The same measure for `CC/C=C\C/C=C\C/C=C\CCCCCCCC(=O)O`: “inactive”; for `Oc1cccc(O)c1O`: “inactive”; for `OCC(O)CO`: “inactive”.
As for `Cc1ccc(S(=O)(=O)O)cc1C`, the Potency entry is “inactive”.
Then `Nc1ncnc2c1ncn2[C@H]1CC[C@@H](CO)O1`, with “inactive”; and `O.O.O.O.O.O.O.O=S(=O)([O-])[O-].[Co+2]`, with 31.6 µM (active); and `C/C=C/C=C/C(=O)O`, with “inactive”.
Then `OCc1ccccc1`, with “inactive”; and `O=c1n(CC2CO2)c(=O)n(CC2CO2)c(=O)n1CC1CO1` (stereo unspecified), with “inactive”; and `CCOC(C)OCC`, with “inactive”.
The same measure for `[O-][N+](=Nc1ccccc1)c1ccccc1`: “inactive”.
Regarding `Nc1nccs1`, the Potency result is “inactive”.
Then `CCCCC`, with “inactive”; and `C[C@H](CCC(=O)O)[C@H]1CC[C@H]2[C@@H]3[C@H](O)C[C@@H]4C[C@H](O)CC[C@]4(C)[C@H]3C[C@H](O)[C@]12C`, with “inactive”.
The same measure for `CC1=CCC2CC1C2(C)C` (stereo unspecified): “inactive”; for `c1ccc2ccccc2c1`: “inactive”.
Then `CC[C@H]1OC(=O)[C@H](C)[C@@H](O[C@H]2C[C@@](C)(OC)[C@@H](O)[C@H](C)O2)[C@H](C)[C@@H](O[C@@H]2O[C@H](C)C[C@H](N(C)C)[C@H]2O)[C@](C)(O)C[C@@H](C)CN(C)[C@H](C)[C@@H](O)[C@]1(C)O`, with “inactive”.
